According to the supplement of paper PMC10849652:
Of roughly 8,800 targets only a part is listed; those with a hit were picked by preference. About 0.5% of all pairs of compound and target were hits.

Experiments:
Test in all cases: log2 fold change, soluble protein after heating vs DMSO (PISA); higher = thermal stabilisation; K562 lysate, 10 uM; active = over 0.2 and 3.5 SD of the protein, either way, in both replicates (recomputed)
alvocidib = compound: CN1CC[C@H](c2c(O)cc(O)c3c(=O)cc(-c4ccccc4Cl)oc23)[C@H](O)C1 [alvocidib]
Summary of the method: (§1)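 A 30 min treatment with 10 μM compound was applied to crude K562 extract at 1 mg/mL protein in PBS pH 7.4 with 1 mM MgCl2. Heating for 3 min spanned 48°C-58°C, after which aliquots were pooled, adjusted to 0.5% NP-40 at 4°C and spun at 21,000xg for 90 min. TMTpro 16plex LC-MS/MS of the supernatant, with channel sums equalised, gave values recorded as log-two fold change in thermal stability against solvent controls, from duplicates.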

Tubastatin A = compound: CN1CCc2c(c3ccccc3n2Cc2ccc(C(=O)NO)cc2)C1 [Tubastatin A]
Summary of the method: as §1

[1] = compound: CNC(=O)C1=CC=CC=C1NC2=NC(=NC=C2Cl)NC3=C(C=C(C=C3)N4CCOCC4)OC
Summary of the method: as §1

defactinib = compound: CNC(=O)c1ccc(Nc2ncc(C(F)(F)F)c(NCc3nccnc3N(C)S(C)(=O)=O)n2)cc1 [defactinib]
Summary of the method: as §1

encorafenib = compound: COC(=O)N[C@@H](C)CNc1nccc(-c2cn(C(C)C)nc2-c2cc(Cl)cc(NS(C)(=O)=O)c2F)n1 [encorafenib]
Summary of the method: as §1

[2] = compound: COC(=O)[C@H](CCSC)NC(=O)C1=C(C=C(C=C1)NC[C@H](CS)N)C2=CC=CC=C2
Summary of the method: as §1

alisertib = compound: COc1cc(Nc2ncc3c(n2)-c2ccc(Cl)cc2C(c2c(F)cccc2OC)=NC3)ccc1C(=O)O [alisertib]
Summary of the method: as §1

[3] = compound: COc1cc2nc(-c3cc(F)ccc3O)nc(N[C@@H]3CNC[C@H]3C(C)(C)O)c2cc1OC
Summary of the method: as §1

gefitinib = compound: COc1cc2ncnc(Nc3ccc(F)c(Cl)c3)c2cc1OCCCN1CCOCC1 [gefitinib]
Summary of the method: as §1

lapatinib = compound: CS(=O)(=O)CCNCc1ccc(-c2ccc3ncnc(Nc4ccc(OCc5cccc(F)c5)c(Cl)c4)c3c2)o1 [lapatinib]
Summary of the method: as §1

pictilisib = compound: CS(=O)(=O)N1CCN(Cc2cc3nc(-c4cccc5[nH]ncc45)nc(N4CCOCC4)c3s2)CC1 [pictilisib]
Summary of the method: as §1

crizotinib = compound: C[C@@H](Oc1cc(-c2cnn(C3CCNCC3)c2)cnc1N)c1c(Cl)ccc(F)c1Cl [crizotinib]
Summary of the method: as §1

[4] = compound: C[C@H](C1=CC=C(C=C1)C(=O)NC2=C3C=CNC3=NC=C2)N
Summary of the method: as §1

gandotinib = compound: Cc1cc(Nc2cc(CN3CCOCC3)c3nc(C)c(Cc4ccc(Cl)cc4F)n3n2)n[nH]1 [gandotinib]
Summary of the method: as §1

tozasertib = compound: Cc1cc(Nc2cc(N3CCN(C)CC3)nc(Sc3ccc(NC(=O)C4CC4)cc3)n2)n[nH]1 [tozasertib]
Summary of the method: as §1

doramapimod = compound: Cc1ccc(-n2nc(C(C)(C)C)cc2NC(=O)Nc2ccc(OCCN3CCOCC3)c3ccccc23)cc1 [doramapimod]
Summary of the method: as §1

bafetinib = compound: Cc1ccc(NC(=O)c2ccc(CN3CC[C@H](N(C)C)C3)c(C(F)(F)F)c2)cc1Nc1nccc(-c2cncnc2)n1 [bafetinib]
Summary of the method: as §1

[5] = compound: Cc1cccc(CC(=O)N2CCc3c2ccc(-c2cn(C)c4ncnc(N)c24)c3F)n1
Summary of the method: as §1

[6] = compound: CNc1nc(-c2ccc3c(N)n[nH]c3c2)cc(N2C[C@@H](C(=O)NC3CCCCC3)CC[C@H]2C)n1
Summary of the method: as §1

duvelisib = compound: C[C@H](Nc1ncnc2nc[nH]c12)c1cc2cccc(Cl)c2c(=O)n1-c1ccccc1 [duvelisib]
Summary of the method: as §1

Measured: log2 fold change

AGGF1 (UniProt Q8N302)
Sequence of UniProt Q8N302 (Q8N302 whole entry, looked up): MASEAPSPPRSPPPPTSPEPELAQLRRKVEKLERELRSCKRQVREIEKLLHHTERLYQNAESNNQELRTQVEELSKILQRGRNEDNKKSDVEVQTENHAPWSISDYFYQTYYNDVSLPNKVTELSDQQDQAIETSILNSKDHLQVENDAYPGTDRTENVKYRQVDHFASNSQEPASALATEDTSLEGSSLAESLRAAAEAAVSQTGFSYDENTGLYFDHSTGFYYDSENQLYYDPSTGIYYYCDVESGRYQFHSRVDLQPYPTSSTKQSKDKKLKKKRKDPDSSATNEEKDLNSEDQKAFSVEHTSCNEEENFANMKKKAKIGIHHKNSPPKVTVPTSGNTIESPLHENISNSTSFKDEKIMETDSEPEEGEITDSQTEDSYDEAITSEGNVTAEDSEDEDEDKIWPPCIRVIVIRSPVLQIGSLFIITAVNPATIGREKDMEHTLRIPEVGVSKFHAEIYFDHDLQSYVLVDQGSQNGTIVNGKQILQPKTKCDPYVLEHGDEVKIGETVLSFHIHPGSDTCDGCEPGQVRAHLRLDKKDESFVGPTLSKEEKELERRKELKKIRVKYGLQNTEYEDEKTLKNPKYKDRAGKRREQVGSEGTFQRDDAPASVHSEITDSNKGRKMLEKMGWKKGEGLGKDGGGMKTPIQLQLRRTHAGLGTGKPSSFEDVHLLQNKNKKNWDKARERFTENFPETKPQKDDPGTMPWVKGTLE
active: defactinib -0.365
inactive: alvocidib -0.114 | Tubastatin A -0.058 | [1] 0.023 | encorafenib 0.126 | [2] 0.008 | alisertib -0.015 | [3] 0.145 | gefitinib -0.008 | lapatinib -0.046 | pictilisib -0.133 | crizotinib -0.028 | [4] -0.193 | gandotinib 0.139 | tozasertib 0.04 | doramapimod -0.011 | bafetinib 0.047 | [5] 0.268

ABL1 isoform 2 (UniProt P00519)
Sequence of UniProt P00519 (P00519 whole entry, looked up): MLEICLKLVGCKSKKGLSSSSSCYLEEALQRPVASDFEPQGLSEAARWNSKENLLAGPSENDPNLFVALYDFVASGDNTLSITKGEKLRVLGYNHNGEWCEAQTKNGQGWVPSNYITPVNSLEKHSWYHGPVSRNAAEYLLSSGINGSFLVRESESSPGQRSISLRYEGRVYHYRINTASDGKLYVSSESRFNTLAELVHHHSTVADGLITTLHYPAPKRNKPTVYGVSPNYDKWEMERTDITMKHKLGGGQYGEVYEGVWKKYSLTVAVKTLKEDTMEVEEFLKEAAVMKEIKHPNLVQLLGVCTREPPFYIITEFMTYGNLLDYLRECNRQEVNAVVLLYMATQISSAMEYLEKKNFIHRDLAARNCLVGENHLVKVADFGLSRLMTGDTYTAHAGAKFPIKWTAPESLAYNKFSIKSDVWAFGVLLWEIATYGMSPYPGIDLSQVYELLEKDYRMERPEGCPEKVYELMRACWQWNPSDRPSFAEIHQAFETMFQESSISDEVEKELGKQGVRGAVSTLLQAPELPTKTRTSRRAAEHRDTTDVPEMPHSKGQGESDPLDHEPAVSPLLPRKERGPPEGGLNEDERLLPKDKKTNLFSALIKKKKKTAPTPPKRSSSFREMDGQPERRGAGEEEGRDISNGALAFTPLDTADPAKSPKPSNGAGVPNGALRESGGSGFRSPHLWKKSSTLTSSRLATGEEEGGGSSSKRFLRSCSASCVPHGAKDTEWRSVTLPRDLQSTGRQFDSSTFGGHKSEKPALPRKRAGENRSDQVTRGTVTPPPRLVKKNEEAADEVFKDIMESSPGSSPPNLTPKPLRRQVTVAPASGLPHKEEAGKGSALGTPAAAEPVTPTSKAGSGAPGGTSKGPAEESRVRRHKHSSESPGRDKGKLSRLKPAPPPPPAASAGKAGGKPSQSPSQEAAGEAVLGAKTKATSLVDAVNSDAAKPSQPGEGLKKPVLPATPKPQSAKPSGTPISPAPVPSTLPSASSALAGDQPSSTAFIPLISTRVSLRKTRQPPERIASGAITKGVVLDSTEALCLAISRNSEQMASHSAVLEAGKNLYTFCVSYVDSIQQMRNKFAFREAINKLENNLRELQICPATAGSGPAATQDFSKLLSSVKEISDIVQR
inactive: Tubastatin A -0.091 | [1] 0.044 | defactinib -0.023 | [6] -0.011 | encorafenib 0.039 | [2] 0.071 | alisertib 0.019 | [3] -0.011 | lapatinib -0.01 | pictilisib -0.094 | [4] 0.135 | duvelisib 0.004 | gandotinib -0.04 | [5] -0.048

ADD1 isoform 4 (UniProt P35611)
Sequence of UniProt P35611 (P35611 whole entry, looked up): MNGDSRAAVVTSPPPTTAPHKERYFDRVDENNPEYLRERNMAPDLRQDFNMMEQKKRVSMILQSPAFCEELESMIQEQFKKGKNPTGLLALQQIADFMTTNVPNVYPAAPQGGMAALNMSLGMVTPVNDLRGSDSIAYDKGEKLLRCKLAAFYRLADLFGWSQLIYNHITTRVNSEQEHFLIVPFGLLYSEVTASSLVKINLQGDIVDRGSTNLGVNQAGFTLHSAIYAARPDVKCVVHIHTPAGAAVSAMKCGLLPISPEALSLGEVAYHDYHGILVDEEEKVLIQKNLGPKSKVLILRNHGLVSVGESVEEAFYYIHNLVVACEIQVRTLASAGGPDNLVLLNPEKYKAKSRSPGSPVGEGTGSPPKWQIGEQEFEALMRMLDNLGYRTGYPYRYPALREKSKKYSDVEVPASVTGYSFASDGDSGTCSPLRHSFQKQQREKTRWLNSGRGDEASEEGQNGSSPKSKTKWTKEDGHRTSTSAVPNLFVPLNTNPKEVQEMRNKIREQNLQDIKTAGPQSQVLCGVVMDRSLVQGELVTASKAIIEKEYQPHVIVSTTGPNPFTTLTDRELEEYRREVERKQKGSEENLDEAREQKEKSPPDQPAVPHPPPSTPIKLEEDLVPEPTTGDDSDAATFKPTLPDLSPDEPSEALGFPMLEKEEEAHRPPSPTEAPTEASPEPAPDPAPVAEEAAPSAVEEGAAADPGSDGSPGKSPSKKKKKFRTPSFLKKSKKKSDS
active: [4] -0.745
inactive: alvocidib -0.397 | Tubastatin A 0.303 | [1] -0.081 | defactinib 0.071 | [6] 0.051 | encorafenib -0.034 | [2] 0 | [3] 0.094 | lapatinib -0.006 | pictilisib -0.168 | duvelisib 0.029 | gandotinib 0.556 | tozasertib -0.044 | bafetinib 0.097 | [5] 0.563

ANP32E isoform 3 (UniProt Q9BTT0)
Sequence of UniProt Q9BTT0 (Q9BTT0 whole entry, looked up): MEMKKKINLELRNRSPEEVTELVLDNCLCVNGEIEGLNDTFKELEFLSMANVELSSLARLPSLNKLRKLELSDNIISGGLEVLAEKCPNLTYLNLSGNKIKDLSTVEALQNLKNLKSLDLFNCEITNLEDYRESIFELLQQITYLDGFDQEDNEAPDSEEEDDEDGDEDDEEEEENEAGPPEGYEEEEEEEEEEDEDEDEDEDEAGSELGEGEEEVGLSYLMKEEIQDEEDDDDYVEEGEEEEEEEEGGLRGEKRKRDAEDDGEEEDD
active: [4] -0.843
inactive: alvocidib -0.27 | defactinib -0.141 | encorafenib 0.036 | [2] -0.015 | pictilisib -0.012 | gandotinib 0.213 | tozasertib 0.165 | bafetinib -0.14 | [5] 0.439

ADK, A0A5F9ZH76
inactive: alisertib 0.008 | [3] -0.063 | gefitinib 0.072 | lapatinib -0.013 | pictilisib -0.074 | bafetinib 0.147

ABCC5 (UniProt O15440)
inactive: alvocidib -0.12 | Tubastatin A 0.121 | [1] -0.002 | defactinib 0.125 | [6] 0.008 | encorafenib 0.165 | [2] -0.032 | [3] -0.012 | lapatinib 0.013 | pictilisib 0.13 | crizotinib 0.014 | [4] -0.038 | duvelisib -0.045 | gandotinib 0.043 | tozasertib -0.016 | doramapimod 0.081 | bafetinib -0.117 | [5] 0.045

ANKRD10 (UniProt Q9NXR5)
inactive: alvocidib 0.003 | Tubastatin A -0.037 | [1] 0.018 | defactinib 0.012 | [6] -0.016 | alisertib -0.018 | [3] 0.035 | gefitinib -0.047 | lapatinib -0.074 | pictilisib 0.184 | crizotinib 0.017 | [4] -0.032 | duvelisib -0.052 | gandotinib -0.088 | doramapimod -0.079 | bafetinib -0.112 | [5] 0.007

ARL13B (UniProt Q3SXY8)
inactive: alvocidib 0.182 | Tubastatin A 0.018 | [1] 0.165 | defactinib -0.025 | [6] -0.102 | [3] 0 | lapatinib 0.016 | pictilisib -0.074 | crizotinib -0.075 | duvelisib 0.014 | gandotinib -0.23 | doramapimod -0.068 | bafetinib 0.025 | [5] -0.217
active: [4] 0.4

AP3D1 isoform 2 (UniProt O14617)
inactive: alvocidib 0.25 | [1] -0.06 | defactinib 0.078 | alisertib 0.093 | [3] 0.087 | gefitinib 0.111 | lapatinib 0.084 | [4] 0.19 | gandotinib -0.429 | [5] -0.084

ALDH3A1 (UniProt P30838)
Sequence of UniProt P30838 (P30838 whole entry, looked up): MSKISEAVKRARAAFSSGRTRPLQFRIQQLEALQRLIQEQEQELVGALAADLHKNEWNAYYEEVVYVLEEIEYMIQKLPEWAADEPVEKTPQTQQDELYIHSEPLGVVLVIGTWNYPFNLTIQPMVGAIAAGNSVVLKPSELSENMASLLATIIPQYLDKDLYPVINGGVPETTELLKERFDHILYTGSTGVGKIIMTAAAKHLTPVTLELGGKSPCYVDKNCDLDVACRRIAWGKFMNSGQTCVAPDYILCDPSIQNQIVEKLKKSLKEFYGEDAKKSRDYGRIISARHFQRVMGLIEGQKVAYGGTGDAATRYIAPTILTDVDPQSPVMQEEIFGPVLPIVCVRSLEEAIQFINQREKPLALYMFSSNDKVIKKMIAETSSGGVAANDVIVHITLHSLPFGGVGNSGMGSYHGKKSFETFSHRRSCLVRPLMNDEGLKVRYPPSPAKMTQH
inactive: alvocidib -0.218 | Tubastatin A 0.366 | [1] -0.065 | [6] -0.138 | [3] 0.165 | lapatinib -0.002 | crizotinib -0.134 | [4] -0.721 | duvelisib -0.061 | gandotinib 0.569 | doramapimod 0.015 | [5] 0.586

ANKRD40 (UniProt Q6AI12)
Sequence of UniProt Q6AI12 (Q6AI12 whole entry, looked up): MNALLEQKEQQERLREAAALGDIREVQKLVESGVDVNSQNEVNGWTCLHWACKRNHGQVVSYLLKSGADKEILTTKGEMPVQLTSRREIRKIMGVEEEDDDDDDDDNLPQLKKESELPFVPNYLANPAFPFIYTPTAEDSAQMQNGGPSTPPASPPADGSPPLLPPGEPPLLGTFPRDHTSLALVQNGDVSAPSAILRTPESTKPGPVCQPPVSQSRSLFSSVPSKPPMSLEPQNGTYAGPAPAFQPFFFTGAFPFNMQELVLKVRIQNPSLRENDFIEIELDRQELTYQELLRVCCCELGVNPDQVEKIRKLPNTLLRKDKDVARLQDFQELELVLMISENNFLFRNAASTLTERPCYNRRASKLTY
inactive: alvocidib 0.084 | Tubastatin A -0.164 | [1] 0.08 | defactinib 0.095 | [6] 0.101 | encorafenib 0.04 | [2] -0.109 | alisertib -0.188 | gefitinib -0.089 | pictilisib -0.116 | crizotinib -0.022 | [4] -0.018 | duvelisib -0.171 | gandotinib -0.032 | tozasertib 0.249 | doramapimod -0.027 | bafetinib -0.149 | [5] -0.067

AIF1L (UniProt Q9BQI0)
Sequence of UniProt Q9BQI0 (Q9BQI0 whole entry, looked up): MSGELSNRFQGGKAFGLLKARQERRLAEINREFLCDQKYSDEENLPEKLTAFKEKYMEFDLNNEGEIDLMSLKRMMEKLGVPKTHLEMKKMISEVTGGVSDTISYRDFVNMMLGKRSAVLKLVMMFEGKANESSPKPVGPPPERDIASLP
inactive: alvocidib 0.083 | Tubastatin A -0.009 | [1] 0.073 | [6] 0.164 | encorafenib 0.06 | alisertib 0.095 | [3] 0.001 | gefitinib 0.035 | lapatinib 0.047 | pictilisib 0.046 | crizotinib 0.039 | [4] 0.069 | duvelisib -0.075 | gandotinib -0.171 | tozasertib -0.105 | doramapimod -0.037 | bafetinib -0.122 | [5] 0.101
active: [2] -0.401

ALG13 isoform 2 (UniProt Q9NP73)
inactive: alvocidib 0.003 | alisertib -0.281 | gefitinib -0.095 | [4] 0.054 | gandotinib -0.088 | [5] 0.106

ACTG1 (UniProt K7EM38)
inactive: encorafenib -0.286 | [2] 0.142 | [3] 0.099 | lapatinib -0.08 | tozasertib 0.207

ABRACL (UniProt Q9P1F3)
Sequence of UniProt Q9P1F3 (Q9P1F3 whole entry, looked up): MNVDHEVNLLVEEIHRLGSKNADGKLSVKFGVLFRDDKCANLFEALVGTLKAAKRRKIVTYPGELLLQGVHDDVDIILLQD
inactive: alvocidib -0.016 | [1] 0.121 | [6] 0.166 | alisertib 0.091 | [3] -0.081 | gefitinib -0.207 | lapatinib 0.154 | pictilisib -0.075 | crizotinib -0.105 | [4] -0.053 | duvelisib -0.239 | gandotinib -0.003 | doramapimod -0.014 | bafetinib 0.09 | [5] -0.047

AP5B1 (UniProt Q2VPB7)
inactive: alvocidib -0.091 | Tubastatin A -0.149 | [1] 0.099 | [6] -0.092 | encorafenib -0.017 | [2] -0.011 | alisertib -0.008 | [3] -0.059 | gefitinib 0.05 | lapatinib 0.095 | pictilisib -0.046 | crizotinib 0.069 | [4] 0.034 | duvelisib -0.012 | gandotinib -0.092 | tozasertib -0.028 | doramapimod 0.272 | bafetinib -0.056 | [5] 0.047

AIMP2 isoform 2 (UniProt Q13155)
Sequence of UniProt Q13155 (Q13155 whole entry, looked up): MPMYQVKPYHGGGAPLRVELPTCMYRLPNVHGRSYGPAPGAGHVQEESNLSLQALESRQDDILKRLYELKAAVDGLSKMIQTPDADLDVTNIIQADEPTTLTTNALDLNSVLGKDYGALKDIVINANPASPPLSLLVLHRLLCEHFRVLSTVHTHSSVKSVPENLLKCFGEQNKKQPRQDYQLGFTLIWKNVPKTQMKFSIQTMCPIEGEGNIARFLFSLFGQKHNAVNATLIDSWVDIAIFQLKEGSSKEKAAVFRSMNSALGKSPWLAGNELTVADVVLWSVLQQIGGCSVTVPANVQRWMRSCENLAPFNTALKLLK
inactive: Tubastatin A -0.038 | [3] 0.115 | lapatinib -0.058 | pictilisib -0.148 | crizotinib -0.036 | doramapimod -0.019 | bafetinib -0.082

ADAM17 (UniProt P78536)
inactive: alvocidib -0.066 | Tubastatin A 0.063 | [1] 0.011 | defactinib 0.005 | [6] 0.04 | encorafenib 0.09 | [2] 0.109 | alisertib -0.048 | gefitinib 0.031 | pictilisib 0.032 | crizotinib 0.051 | [4] 0.008 | duvelisib 0.024 | gandotinib 0.054 | tozasertib -0.015 | doramapimod -0.06 | bafetinib 0.019 | [5] 0.099

ACVR1 (UniProt Q04771)
inactive: alvocidib 0.086 | [6] -0.056 | alisertib 0.069 | gefitinib 0.158 | pictilisib 0.006 | [4] 0.103 | duvelisib -0.015 | gandotinib 0.643 | bafetinib 0.007 | [5] -0.294

ACLY isoform 2 (UniProt P53396)
inactive: alvocidib -0.147 | Tubastatin A 0.017 | defactinib 0.007 | encorafenib 0.072 | [2] 0.009 | alisertib -0.089 | [3] 0.071 | gefitinib -0.407 | lapatinib 0.012 | pictilisib -0.03 | crizotinib 0.078 | gandotinib 0.323 | tozasertib 0.055 | doramapimod -0.119 | bafetinib 0.004 | [5] 0.277
active: [4] -0.423

ABHD13 (UniProt Q7L211)
Sequence of UniProt Q7L211 (Q7L211 whole entry, looked up): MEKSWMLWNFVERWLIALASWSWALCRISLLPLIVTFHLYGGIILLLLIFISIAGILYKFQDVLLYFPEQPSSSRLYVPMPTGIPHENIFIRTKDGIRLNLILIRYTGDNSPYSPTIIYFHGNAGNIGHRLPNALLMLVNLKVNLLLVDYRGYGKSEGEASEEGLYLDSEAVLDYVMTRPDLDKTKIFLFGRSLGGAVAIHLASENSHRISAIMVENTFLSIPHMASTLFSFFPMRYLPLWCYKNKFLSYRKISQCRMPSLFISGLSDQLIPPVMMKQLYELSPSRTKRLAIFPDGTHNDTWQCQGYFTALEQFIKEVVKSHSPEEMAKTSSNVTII
active: [4] -0.593
inactive: alvocidib -0.225 | defactinib 0.022 | [6] -0.051 | encorafenib 0 | [2] 0.006 | alisertib 0.023 | [3] -0.019 | gefitinib 0.06 | lapatinib -0.059 | pictilisib 0.049 | crizotinib 0.197 | duvelisib 0 | gandotinib 0.193 | tozasertib -0.044 | doramapimod -0.104 | bafetinib -0.197 | [5] 0.184

ALKBH1 (UniProt Q13686)
inactive: alvocidib 0.003 | Tubastatin A -0.018 | [1] -0.113 | defactinib -0.008 | [6] 0.027 | encorafenib -0.016 | [2] 0.073 | alisertib -0.044 | gefitinib -0.07 | [4] -0.016 | duvelisib 0.014 | gandotinib 0 | tozasertib 0.09 | [5] 0.048

ANXA13 isoform 2 (UniProt P27216)
Sequence of UniProt P27216 (P27216 whole entry, looked up): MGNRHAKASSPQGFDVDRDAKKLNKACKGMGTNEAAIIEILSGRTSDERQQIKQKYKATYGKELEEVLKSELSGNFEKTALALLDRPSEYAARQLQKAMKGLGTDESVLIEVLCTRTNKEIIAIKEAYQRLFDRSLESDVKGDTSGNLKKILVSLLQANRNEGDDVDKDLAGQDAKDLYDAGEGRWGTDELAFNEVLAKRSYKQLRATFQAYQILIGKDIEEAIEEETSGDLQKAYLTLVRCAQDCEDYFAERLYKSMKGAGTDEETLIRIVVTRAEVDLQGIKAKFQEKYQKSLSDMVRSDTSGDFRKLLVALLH
inactive: alvocidib -0.121 | Tubastatin A -0.072 | [1] -0.059 | defactinib -0.036 | [6] -0.369 | alisertib 0.047 | [3] 0.034 | gefitinib 0.085 | lapatinib -0.111 | pictilisib -0.03 | crizotinib 0.011 | [4] 0.057 | duvelisib -0.116 | doramapimod 0.038 | bafetinib -0.195 | [5] 0.284
active: gandotinib 0.545
